The values below come from PubChem BioAssay AID1621 (Southern Research Specialized Biocontainment Screening …, 2009).

Molecules are shown by their SMILES. Among all 290,000 compounds or so, about 60 (0.02%) were called active. Not shown: some 1% with an inconclusive outcome. Not all results are given here. Entries with a potency or affinity are not part of this list. A number with no mark means an inactive call. No rule for the calls is given here.

The nature of this experiment: inhibition of WNV-induced cytopathic effect – cell-based, CPE readout (AID 1621). Conditions: West Nile virus-infected cells, at 10 µM, stronger effect = higher value. (Protection from cytopathic effect is a common read-out in antiviral testing.)
As for `O=C(Nc1ccccc1)C1CC(O)CN1S(=O)(=O)c1ccc([N+](=O)[O-])cc1` (stereo not drawn), the CPE inhibition was 0.17%.
Consider `Cc1ccc(-c2oc3ccccc3c(=O)c2OCC(=O)O)cc1`, for which the CPE inhibition is 0.23%.
Take `COc1cc(NC(=O)COC(=O)CCc2cc(OC)c(OC)c(OC)c2)cc(OC)c1`: the CPE inhibition was 1.02%.
`CCCCN(CC)CCNC(=O)c1cc2c(=O)n(CC)c3ccccc3c2s1`: the CPE inhibition was -1.08%.
For `COCCN(CCOC)C(=O)c1cc2sc3ccccc3c2s1`, the CPE inhibition was -0.78%.
As for `CCN(CC)C(=O)c1cc2sc3ccccc3c2s1`, the CPE inhibition was -0.37%.
As for `CN(C)CCCNC(=O)c1ccccn1`, the CPE inhibition was 0.08%.
With `CCN(CC)CCCNC(=O)c1cc2c(=O)n(CC)c3ccccc3c2s1`, the CPE inhibition was 1.54%.
For `COCCNC(=O)c1cc2sc3ccccc3c2s1`, the CPE inhibition is -0.09%.
For the compound `O=C(COc1ccc(S(=O)(=O)N2CCc3ccccc32)cc1Cl)NCc1ccccn1`, the CPE inhibition was -0.17%.
As to `CCOc1ccc(NC(=O)C(C)O)c(NS(=O)(=O)c2ccc(CCNC(C)=O)cc2)c1` (stereo not drawn), the CPE inhibition is -0.27%.
Regarding `O=C(CNS(=O)(=O)c1ccccc1)OCC(=O)c1ccc(Br)cc1`, the CPE inhibition was -0.68%.
The figure for `CCOC(=O)C1C(=O)CC(C)(O)C(C(=O)OCC)C1c1ccc(NC(C)=O)cc1` (stereo not drawn) is 0%; for `O=C1CSC(c2cn(-c3ccccc3)nc2-c2ccccc2)N1Cc1ccco1` (stereo not drawn) it is -0.03%.
On to `O=C(NC1CCS(=O)(=O)C1)c1sc2ccccc2c1Cl` (stereo not drawn), for which the CPE inhibition was 1.04%.
The same measure for `CCCC1CCC(C(=O)Nn2cnc3ccccc3c2=O)CC1` (stereo not drawn): 0.33%.
The same measure for `Cc1[nH]c(=O)c(C#N)c(C)c1CCC(=O)NCc1ccc(Cl)cc1`: 0.96%; for `Cc1nc(Cl)sc1C(=O)NC(C)c1ccc(Cl)cc1` (stereo not drawn): -0.9%.
The same measure for `O=C1CN(C(=O)c2ccc(Cl)nc2)c2ccccc2N1`: 0.17%; for `CC(C)(C)c1ccc(NC(=O)CSc2nnc(-c3n[nH]c4ccccc34)o2)cc1`: 0.07%.
As to `Cc1cc(C)c2nc(N3CCCC(C(=O)NCCCN4CCOCC4)C3)sc2c1` (stereo not drawn), the CPE inhibition was -0.13%.
`Cc1cc(C)c2nc(N3CCCC(C(=O)NCCN4CCOCC4)C3)sc2c1` (stereo not drawn): the CPE inhibition was -0.73%.
Consider `COC(=O)c1ccccc1NC(=S)N(Cc1ccc2c(c1)OCO2)Cc1cc2cc(C)ccc2[nH]c1=O`, for which the CPE inhibition is 0.29%.
Turning to `Cc1[nH]c(C(=O)O)c(C)c1C(=O)OC(C)C`, the CPE inhibition is 0.13%.
`CC(C(=O)NC(C)(C)C)N1C(=O)c2cccc3cccc(c23)C1=O` (stereo not drawn): the CPE inhibition was -0.58%.
With `NCCNC(=O)c1c(NC(=O)c2ccccc2)sc2c1CCCC2`, the CPE inhibition is -0.62%.
The same measure for `CN(C)CCNC(=O)c1c(NC(=O)c2ccccc2)sc2c1CCCC2`: 2.53%; for `CCc1cccc(NC(=O)C2CCCN2S(=O)(=O)c2cccc3cccnc23)c1` (stereo not drawn): -0.25%; for `O=C(NC1CC1)c1cc2c(s1)-c1ccccc1OC2`: 1.08%.
As for `CCCN1CCN(CCCNC(=O)c2cc3c(s2)-c2c(C)cccc2OC3)CC1`, the CPE inhibition is -0.21%.
Take `Cc1cccc2c1-c1sc(C(=O)NCCCN3CCc4ccccc4C3)cc1CO2`: the CPE inhibition is -0.65%.
As for `CCN1CCN(CCCNC(=O)c2cc3c(s2)-c2ccccc2OC3)CC1`, the CPE inhibition was 35.2%.
Turning to `O=C(NCc1cccs1)c1cc2c(s1)-c1ccccc1OC2`, the CPE inhibition was 0.12%.
`Cc1cccc2c1-c1sc(C(=O)NCCCN3CCC(C)CC3)cc1CO2`: the CPE inhibition is 1.03%.
With `O=C(NCCCN1CCOCC1)c1cc2c(s1)-c1ccccc1OC2`, the CPE inhibition was 0.21%.
The figure for `Cc1cccc2c1-c1sc(C(=O)NCCCN3CCCC(C)C3)cc1CO2` (stereo not drawn) is -0.27%.
Consider `CC1(C)SC2c3ccccc3C(=O)N2[C@@H]1C(=O)O` (stereo partly drawn), for which the CPE inhibition is 1.57%.
The same measure for `COc1ccc(C2/C=C\CN(C(=O)OCc3ccccc3)CC(=O)N2Cc2ccc(F)cc2)cc1` (stereo not drawn): -0.53%; for `O=c1c2ccccc2cnn1Cc1cccc(Br)c1`: 0%.
The same measure for `COc1ccc(-c2noc(N3CCCC(C(=O)Nc4cc(F)ccc4F)C3)n2)cc1` (stereo not drawn): -0.21%; for `CCSc1nnc(Nc2ccccc2)s1`: 0.4%; for `C/C(=N\NC(=O)c1nn(C)c(C)c1Br)c1ccc(NC(=O)c2ccc(C)s2)cc1`: -0.9%.
For the compound `Cc1ccc(S(=O)(=O)NC(C)CCc2ccccc2)cc1` (stereo not drawn), the CPE inhibition was -1.02%.
Turning to `COc1cc2ccccc2cc1C(=O)NC(=S)Nc1nnn(C)n1`, the CPE inhibition was 0.33%.
`Cc1sc(/C=C2\C(=O)ON=C2c2ccccc2)cc1Br`: the CPE inhibition was 0.35%.
Take `CC(C)NC(=O)c1ccc(-c2ccc(Cl)c(C(F)(F)F)c2)o1`: the CPE inhibition is -0.86%.
`CCOC(=O)C1C(c2cccs2)NC(=O)N(C)C1(O)C(F)(F)F` (stereo not drawn): the CPE inhibition is -0.41%.
For `CCCCNC(=O)c1onc(CSc2cc(C)cc(C)c2)c1C(=O)NCCCC`, the CPE inhibition is -0.6%.
For the compound `COCCNC(=O)c1onc(CSc2cc(C)cc(C)c2)c1C(=O)NCCOC`, the CPE inhibition was 0.39%.
The same measure for `O=C(CC(=O)Nc1ccccc1C(=O)O)NNC(=O)Cc1ccccc1`: -0.29%; for `CN(C)C(=O)N1CCN(c2nc(-c3ccccc3)cs2)CC1`: -0.36%; for `O=C(CCCl)N1CCN(c2nc(-c3ccccc3)cs2)CC1`: 1.96%.
As for `CCCNc1c(NC(=O)c2cccs2)c(=O)oc2ccccc12`, the CPE inhibition is -0.26%.
As for `Cc1ccc(NC(=O)C(C)N2C(=O)c3ccccc3C2=O)cc1C` (stereo not drawn), the CPE inhibition was 0.2%.
With `CCOC(=O)CN1C(=O)N[C@@H](c2cccc(C(F)(F)F)c2)[C@H](C(C)=O)[C@H]1C`, the CPE inhibition is -0.43%.
For `CCN(CC)CCC(c1cc(OC)c(OC)c(OC)c1)c1c(OC)cc(OC)c2c(C)cc(=O)oc12` (stereo not drawn), the CPE inhibition is -0.13%.
Turning to `CCN(CC)CCC(c1ccc(N(C)C)cc1)c1c(OC)cc(OC)c2c(-c3ccccc3)cc(=O)oc12` (stereo not drawn), the CPE inhibition is -0.46%.
Turning to `CONC(=O)Nc1ccccc1[N+](=O)[O-]`, the CPE inhibition is 0.1%.
For the compound `CCOC(=O)c1[nH]c2ccccc2c1NC(=O)C(C)(C)C`, the CPE inhibition was 0.96%.
`CCCC(=O)Nc1c(C(=O)OCC)[nH]c2ccccc12`: the CPE inhibition was 0%.
In the case of `Cc1ccc(Sc2c(C)nn(C(=O)c3cccc(S(=O)(=O)N4CCOCC4)c3)c2C)cc1`, the CPE inhibition is 0.04%.
Consider `O=C(Nc1ccc(S(=O)(=O)Nc2nccs2)cc1)c1ccc(=O)[nH]c1`, for which the CPE inhibition is -0.06%.
For `CN1CCN(CC(=O)Nc2sc3c(c2C(=O)Nc2ccccc2)CCCC3)CC1`, the CPE inhibition is 1.23%.
As for `CCOc1ccc(NC(=O)c2c(NC(=O)CN3CCCC3)sc3c2CCC3)cc1`, the CPE inhibition is -0.99%.
For `CCOC(=O)c1c(N)c2cc([N+](=O)[O-])ccc2n1C`, the CPE inhibition is 0.7%.
The same measure for `COCC(C)n1c(SCc2cc(C(=O)OC)c(C)o2)nc2ccccc2c1=O` (stereo not drawn): -0.56%; for `CC(=O)c1ccc(N2CCN(c3ccc(S(=O)(=O)NCCN(C)C)cc3[N+](=O)[O-])CC2)cc1`: -0.21%.
Regarding `CC(=O)c1ccc(N2CCN(c3ccc(S(=O)(=O)NCCCN(C)C)cc3[N+](=O)[O-])CC2)cc1`, the CPE inhibition is -2.19%.
Regarding `COCCn1nnnc1C(c1cccs1)N1CCN2CCCC2C1` (stereo not drawn), the CPE inhibition is 0.23%.
On to `CCOC(=O)c1c(N)sc(C(=O)Nc2ccccc2)c1C`, for which the CPE inhibition is -0.25%.
Regarding `CCOC(=O)c1c(NC(=O)CSc2cccc[n+]2[O-])sc(C(=O)Nc2ccccc2)c1C`, the CPE inhibition was -0.77%.
In the case of `Cc1cnc(NC(=O)Cc2cccs2)s1`, the CPE inhibition was 0.29%.
Turning to `COc1ccc(C2c3sc(=O)[nH]c3SC3C4CCC(C4)C23)cc1OC` (stereo not drawn), the CPE inhibition is 0.48%.
The same measure for `O=C(c1cc2ncccn2n1)N1CCc2c([nH]c3ccccc23)C1c1ccccc1F` (stereo not drawn): 2.67%; for `CCc1cc(C(=O)N2CCc3c([nH]c4ccccc34)C2c2ccc(OC)cc2F)no1` (stereo not drawn): 19.3%; for `C=CCn1c(SCC(=O)NNC(=O)Nc2ccc(C)cc2)nnc1-c1ccccc1`: 0.45%.
As to `c1ccc2c(c1)CN1CCCC1=N2`, the CPE inhibition is 0.51%.
The same measure for `O=C1CN2C(=Nc3ccc(Br)cc3C2c2ccccc2)CCN1` (stereo not drawn): -0.54%; for `CCN1CCc2nc3ccccc3c(C(=O)Nc3ccc(F)cc3)c2C1`: -0.07%.
As to `Cc1ccc(OCC(O)Cn2c(N3CCCCC3)nc3c2c(=O)[nH]c(=O)n3C)cc1C` (stereo not drawn), the CPE inhibition was -0.27%.
`CCOC(=O)NN1C(=O)c2ccccc2NC1c1ccccn1` (stereo not drawn): the CPE inhibition is 0.09%.
In the case of `O=C(Nc1ccccc1N1CCCC1)c1ccccc1Cl`, the CPE inhibition is -1.13%.
The same measure for `Cc1ccccc1/C=N/N1C(=O)CSC1=S`: 0.91%; for `Cc1ccc2cc(CN(CCN(C)C)C(=O)Nc3ccc(Cl)cc3)c(=O)[nH]c2c1`: 2.9%; for `Cc1ccc2[nH]c(=O)c(CN(CCCN(C)C)C(=O)Nc3cccc(Cl)c3)cc2c1`: -1.48%.
For `NC(=O)c1ccc(NC(=O)CSc2nnc(-c3cccnc3)n2Cc2ccco2)cc1`, the CPE inhibition was -0.08%.
`c1ccc(COC2CCCN(Cc3nc(Cc4ccccc4)no3)C2)cc1` (stereo not drawn): the CPE inhibition was -1.71%.
In the case of `CC(=O)Oc1ccc2occ(-c3ccccc3)c2c1`, the CPE inhibition was -0.4%.
The figure for `CCN(CC)S(=O)(=O)c1ccc(NC(=O)c2cc(-c3ccccc3)nc3ccccc23)cc1` is -0.41%.
The same measure for `CCN(CC)S(=O)(=O)c1ccc(C(=O)O)cc1`: 0.13%; for `CCOC(=O)C1(Cc2ccccc2C(F)(F)F)CCN(C2CCN(C(C)=O)CC2)CC1`: -1.08%.
Turning to `CCOC(=O)C1(Cc2ccccc2C(F)(F)F)CCN(C2CCCC2)CC1`, the CPE inhibition was -0.59%.
The same measure for `CC1CCC2C(=O)N(c3cccc(C(=O)Nc4ccccc4Cl)c3)C(=O)C2C1` (stereo not drawn): 0.29%.
